Unmarked numbers belong to inactive results. Results filed as inconclusive are left out. The source made the active and inactive calls. Unless noted, calls follow the shape of the full dose curve.
How the values were obtained:
[1] = target: Lysosomal acid glucosylceramidase (Homo sapiens) (UniProt P04062); experiment: Glucocerebrosidase-p2 (AID 348; in the data active = potency below about 10 µM; also: potency is read from the fitted curve at half-maximal effect); details: purified GBA, blue fluorogenic substrate, 40 min
Lysosomal acid glucosylceramidase (Homo sapiens), sequence (P04062 whole entry, looked up): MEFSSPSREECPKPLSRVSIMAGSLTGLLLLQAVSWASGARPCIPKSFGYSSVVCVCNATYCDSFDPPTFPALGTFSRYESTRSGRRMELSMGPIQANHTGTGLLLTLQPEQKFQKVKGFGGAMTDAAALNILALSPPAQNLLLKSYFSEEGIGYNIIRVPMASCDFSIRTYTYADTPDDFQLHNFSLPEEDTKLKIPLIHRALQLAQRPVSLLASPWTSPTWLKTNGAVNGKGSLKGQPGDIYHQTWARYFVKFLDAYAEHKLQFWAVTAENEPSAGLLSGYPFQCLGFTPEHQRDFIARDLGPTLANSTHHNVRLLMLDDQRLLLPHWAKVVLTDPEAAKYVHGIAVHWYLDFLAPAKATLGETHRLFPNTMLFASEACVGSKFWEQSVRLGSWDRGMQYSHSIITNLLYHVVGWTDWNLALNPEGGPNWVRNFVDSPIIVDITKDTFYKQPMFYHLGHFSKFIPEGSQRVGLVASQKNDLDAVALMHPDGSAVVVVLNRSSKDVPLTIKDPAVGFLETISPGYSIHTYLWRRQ
Method in brief: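 Compounds titrated from 0.6 nM upwards against 0.2 nM enzyme in pH 5.9 citric acid/KH2PO4, taurocholate, tween-20; blue fluorogenic substrate 80 uM, 40 min room temperature, stopped and read Ex 365/Em 440 for AC50.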

[2] = target: Cytochrome P450 1A2 (Homo sapiens) (UniProt P05177); experiment: p450-cyp1a2 (AID 410); details: recombinant CYP1A2, luciferin-ME demethylation, luminescence; series mostly up to 11.4 µM; also: potency is read from the fitted curve at half-maximal effect;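 as to activity change, negative = inhibition: -100% = full effect of reference inhibitor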
Cytochrome P450 1A2 (Homo sapiens), sequence (P05177 whole entry, looked up): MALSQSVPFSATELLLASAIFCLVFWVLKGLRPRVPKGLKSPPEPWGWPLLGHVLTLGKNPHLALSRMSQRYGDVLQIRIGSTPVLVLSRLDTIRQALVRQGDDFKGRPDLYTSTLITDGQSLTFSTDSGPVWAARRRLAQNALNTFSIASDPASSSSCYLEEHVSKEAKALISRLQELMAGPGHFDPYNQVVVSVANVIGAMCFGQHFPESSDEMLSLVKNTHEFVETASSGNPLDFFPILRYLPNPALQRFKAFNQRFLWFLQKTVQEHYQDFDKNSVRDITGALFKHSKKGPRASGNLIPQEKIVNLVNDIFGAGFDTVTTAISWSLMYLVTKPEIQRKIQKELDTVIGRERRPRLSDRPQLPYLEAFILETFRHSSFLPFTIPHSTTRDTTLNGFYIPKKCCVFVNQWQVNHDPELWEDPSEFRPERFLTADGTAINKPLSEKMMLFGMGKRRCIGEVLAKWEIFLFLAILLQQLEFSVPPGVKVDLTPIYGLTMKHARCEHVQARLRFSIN
Method in brief: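 Inhibition was calculated relative to 57 uM furafylline (full inhibition). The reaction used human CYP1A2 at 20nM with Luciferin-ME at its Km, 100uM, driven by an NADPH-regenerating system for 60 min at room temperature.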

[3] = target: Glucocorticoid receptor (Homo sapiens) (UniProt P04150); experiment: GR-GFP Redistribution (AID 450;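 active = compounds whose dose series gives a full or clear partial fitted curve of increased nuclear translocation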; also: potency is read from the fitted curve at half-maximal effect); details: U2OS GR-GFP nuclear translocation, laser cytometry, 2 h
Glucocorticoid receptor (Homo sapiens), sequence (P04150 whole entry, looked up, the tested form may be a part): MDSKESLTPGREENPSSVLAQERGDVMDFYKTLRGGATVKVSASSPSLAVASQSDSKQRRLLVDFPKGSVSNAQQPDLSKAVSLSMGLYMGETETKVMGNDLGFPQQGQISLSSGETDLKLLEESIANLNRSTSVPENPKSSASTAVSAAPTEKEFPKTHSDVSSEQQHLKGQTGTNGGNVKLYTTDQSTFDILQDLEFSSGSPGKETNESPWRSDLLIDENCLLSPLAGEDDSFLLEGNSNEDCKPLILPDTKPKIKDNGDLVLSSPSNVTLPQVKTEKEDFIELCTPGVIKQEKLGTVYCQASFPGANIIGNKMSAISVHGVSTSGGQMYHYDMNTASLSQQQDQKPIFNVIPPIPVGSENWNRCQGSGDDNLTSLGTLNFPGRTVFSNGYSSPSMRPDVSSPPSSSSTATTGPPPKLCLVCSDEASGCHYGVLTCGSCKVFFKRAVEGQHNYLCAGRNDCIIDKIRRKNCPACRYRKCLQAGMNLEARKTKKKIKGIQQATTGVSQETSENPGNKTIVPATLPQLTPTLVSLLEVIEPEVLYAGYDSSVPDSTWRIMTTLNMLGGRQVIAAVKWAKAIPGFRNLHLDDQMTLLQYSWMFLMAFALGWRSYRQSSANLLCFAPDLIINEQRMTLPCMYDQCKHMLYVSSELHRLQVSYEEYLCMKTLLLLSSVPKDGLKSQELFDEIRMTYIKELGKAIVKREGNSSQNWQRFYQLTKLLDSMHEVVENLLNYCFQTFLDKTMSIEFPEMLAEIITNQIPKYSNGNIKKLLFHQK

[4] = target: Glucocorticoid receptor (Homo sapiens) (UniProt P04150); experiment: GR-EFC Redistribution (AID 451); details: CHO-K1 GR-EFC translocation, beta-gal luminescence, 2 h; also: potency is read from the fitted curve at half-maximal effect
Method in brief: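 CHO-K1 cells expressing nuclear EA and GR-ED fragments of b-gal; compounds titrated up to 46 uM final, 2 h at 37 C. GR nuclear translocation read as complemented b-gal luminescence after 1 h RT detection.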

[5] = target: Mitogen-activated protein kinase 10 (Mus musculus) (UniProt Q61831); experiment: JNK3 AlphaScreen Assay (AID 530; active = well fitted curve in either direction with a large enough effect, not every such curve was filed as active;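 also: kinase came from lysate of stimulated human HepG2 cells; signal reports phosphorylation of biotinylated GST-cJun 1-79 at Ser73 with 10 µM ATP; % is scaled to controls: 0 for no effect and ±100 for the full control effect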); details: JNK3 lysate, c-Jun phosphorylation; series mostly up to 11.4 µM
Method in brief: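 qHTS format: compounds tested as titrations against IL-1beta/TNF-alpha-activated HepG2 lysate JNK3 with biotin-GST-cJun substrate and 10 uM ATP at room temperature. Loss of anti-phospho-cJun AlphaScreen signal indicates inhibition.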

[6] = target: 3',5'-cyclic-AMP phosphodiesterase 4B (Homo sapiens) (UniProt Q07343); experiment: qHTS Assay for Inhibitors of PDE-IV (AID 607; active = well fitted activation curve with a large enough effect in the main read-out, with a control signal flat, not every such curve was filed as active; also: % of control where 0% means no effect); details: HEK293 ACTOne CNG channel cells, membrane potential fluorescence; series mostly up to 22.9 µM
3',5'-cyclic-AMP phosphodiesterase 4B (Homo sapiens), sequence (Q07343 whole entry, looked up): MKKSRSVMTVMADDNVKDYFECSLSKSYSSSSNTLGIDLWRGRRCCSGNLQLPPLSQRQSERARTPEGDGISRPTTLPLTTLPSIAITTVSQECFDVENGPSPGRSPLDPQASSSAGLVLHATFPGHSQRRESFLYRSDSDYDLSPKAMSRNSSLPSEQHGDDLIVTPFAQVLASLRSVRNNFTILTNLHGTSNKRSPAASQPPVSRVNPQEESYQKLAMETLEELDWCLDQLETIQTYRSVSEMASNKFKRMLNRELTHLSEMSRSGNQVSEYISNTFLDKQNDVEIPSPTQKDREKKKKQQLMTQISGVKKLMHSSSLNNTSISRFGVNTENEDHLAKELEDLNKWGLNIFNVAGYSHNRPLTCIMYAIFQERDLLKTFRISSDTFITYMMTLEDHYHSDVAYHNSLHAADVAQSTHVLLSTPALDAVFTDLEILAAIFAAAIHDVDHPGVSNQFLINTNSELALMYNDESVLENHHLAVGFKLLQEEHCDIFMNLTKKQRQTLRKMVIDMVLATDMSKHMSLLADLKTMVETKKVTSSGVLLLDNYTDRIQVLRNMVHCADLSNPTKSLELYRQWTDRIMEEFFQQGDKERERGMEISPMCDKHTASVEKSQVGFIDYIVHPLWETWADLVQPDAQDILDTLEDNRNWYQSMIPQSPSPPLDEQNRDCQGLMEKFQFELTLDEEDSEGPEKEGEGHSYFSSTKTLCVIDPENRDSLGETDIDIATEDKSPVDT
Method in brief: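 HEK293 ACTOne cells with CNG channel (1000/well), endogenous PDE4; membrane potential dye, compounds up to 22.9 uM final. Fluorescence Ex 535/Em 590; RO 20-1724 (100 uM final) as reference.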

[7] = target: Cytochrome P450 3A4 (Homo sapiens) (UniProt P08684); experiment: qHTS Assay for Inhibitors and Substrates of Cytochrome P450 3A4 (AID 884; active = well fitted curve in the direction sought with a large enough effect; an effect the other way counts as inactive or inconclusive; also: nearly all actives have a fitted effect of over 50% in size; also: potency is read from the fitted curve at half-maximal effect; as to activity change, negative = inhibition: % is scaled to controls: 0 for no effect and ±100 for the full control effect); details: recombinant CYP3A4, Luciferin-PPXE luminescence; series mostly up to 57.1 µM
Cytochrome P450 3A4 (Homo sapiens), sequence (P08684 whole entry, looked up): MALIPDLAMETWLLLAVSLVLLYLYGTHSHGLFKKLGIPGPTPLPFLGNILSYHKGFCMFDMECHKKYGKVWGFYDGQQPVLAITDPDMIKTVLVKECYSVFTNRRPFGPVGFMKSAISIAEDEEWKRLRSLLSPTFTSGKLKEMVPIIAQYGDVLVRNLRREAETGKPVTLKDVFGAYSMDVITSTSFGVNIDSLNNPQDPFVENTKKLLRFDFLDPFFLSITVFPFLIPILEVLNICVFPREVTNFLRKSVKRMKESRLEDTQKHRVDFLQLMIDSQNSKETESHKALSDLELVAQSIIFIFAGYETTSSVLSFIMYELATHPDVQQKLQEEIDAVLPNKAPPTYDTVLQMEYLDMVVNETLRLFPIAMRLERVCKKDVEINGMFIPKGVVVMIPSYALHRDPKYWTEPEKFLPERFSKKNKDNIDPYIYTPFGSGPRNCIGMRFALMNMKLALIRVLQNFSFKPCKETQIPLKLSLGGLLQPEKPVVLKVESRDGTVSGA
Method in brief: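 20 nM human CYP3A4 with 25 uM Luciferin-PPXE (at KM) in 200 mM KPO4, preincubated 10 min with compound; NADPH regeneration started a 60 min RT reaction. Luciferin detected by luminescence, normalized to 57 uM ketoconazole as full inhibition.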

[8] = target: Cytochrome P450 2D6 (Homo sapiens) (UniProt P10635); experiment: qHTS Assay for Inhibitors and Substrates of Cytochrome P450 2D6 (AID 891; active = well fitted curve in the direction sought with a large enough effect; an effect the other way counts as inactive or inconclusive; also: nearly all actives have a fitted effect of over 60% in size; also: potency is read from the fitted curve at half-maximal effect); details: recombinant CYP2D6, luciferin-ME EGE luminescence; series mostly up to 11.4 µM
Cytochrome P450 2D6 (Homo sapiens), sequence (P10635 whole entry, looked up): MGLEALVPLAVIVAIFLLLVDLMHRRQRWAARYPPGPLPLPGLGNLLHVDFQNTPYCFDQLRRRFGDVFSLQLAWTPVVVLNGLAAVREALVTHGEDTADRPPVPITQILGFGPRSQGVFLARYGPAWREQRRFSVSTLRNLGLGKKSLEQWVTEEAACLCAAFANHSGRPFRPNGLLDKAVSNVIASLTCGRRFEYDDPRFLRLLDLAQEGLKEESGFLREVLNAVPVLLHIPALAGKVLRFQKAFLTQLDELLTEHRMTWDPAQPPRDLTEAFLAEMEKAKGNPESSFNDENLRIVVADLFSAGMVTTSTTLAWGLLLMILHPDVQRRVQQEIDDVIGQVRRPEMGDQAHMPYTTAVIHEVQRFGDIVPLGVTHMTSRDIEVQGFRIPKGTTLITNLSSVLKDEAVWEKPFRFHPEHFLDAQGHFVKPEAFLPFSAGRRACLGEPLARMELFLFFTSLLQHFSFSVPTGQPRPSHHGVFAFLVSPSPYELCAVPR
Method in brief: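 Human CYP2D6 (5 nM) with 30 uM Luciferin-ME EGE (at Km) in 100 mM KPO4, compound preincubated 10 min, then NADPH regeneration system for 60 min at room temperature. Luciferin read by luminescence; normalized to 1.43 uM quinidine.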

[9] = target: Cytochrome P450 2C19 (Homo sapiens) (UniProt P33261); experiment: qHTS Assay for Inhibitors and Substrates of Cytochrome P450 2C19 (AID 899; active = well fitted curve in the direction sought with a large enough effect; an effect the other way counts as inactive or inconclusive; also: nearly all actives have a fitted effect of over 60% in size; also: potency is read from the fitted curve at half-maximal effect); details: recombinant CYP2C19, luciferin-H EGE luminescence; series mostly up to 11.4 µM
Cytochrome P450 2C19 (Homo sapiens), sequence (P33261 whole entry, looked up): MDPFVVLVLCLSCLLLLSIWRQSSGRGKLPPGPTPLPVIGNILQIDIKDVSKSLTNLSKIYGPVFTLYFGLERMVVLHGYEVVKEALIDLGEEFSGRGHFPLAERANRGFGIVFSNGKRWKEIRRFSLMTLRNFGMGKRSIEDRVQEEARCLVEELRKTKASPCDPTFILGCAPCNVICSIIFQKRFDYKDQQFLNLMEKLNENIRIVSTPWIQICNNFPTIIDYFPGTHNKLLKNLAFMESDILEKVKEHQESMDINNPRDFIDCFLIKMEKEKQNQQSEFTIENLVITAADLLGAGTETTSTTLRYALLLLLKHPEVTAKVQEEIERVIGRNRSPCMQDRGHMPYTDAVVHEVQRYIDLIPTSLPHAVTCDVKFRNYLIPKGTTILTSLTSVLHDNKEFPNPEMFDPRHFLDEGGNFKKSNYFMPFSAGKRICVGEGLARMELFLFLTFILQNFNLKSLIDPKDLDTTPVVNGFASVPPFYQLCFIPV
Method in brief: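 5 nM human CYP2C19 with 10uM Luciferin-H EGE (at KM) in 50mM KPO4, compound preincubated 10 min at 37C, then NADPH regeneration for 60 min at 37C. Luciferin read by luminescence after detection reagent; normalized to 57uM ketoconazole as full inhibition.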

[10] = target: Cytochrome P450 2C9 (Homo sapiens) (UniProt P11712); experiment: qHTS Assay for Inhibitors and Substrates of Cytochrome P450 2C9 (AID 883; active = well fitted curve in the direction sought with a large enough effect; an effect the other way counts as inactive or inconclusive; also: potency is read from the fitted curve at half-maximal effect; nearly all actives have a fitted effect of over 60% in size); details: recombinant CYP2C9, luciferin-H luminescence, 60 min; series mostly up to 11.4 µM
Cytochrome P450 2C9 (Homo sapiens), sequence (P11712 whole entry, looked up): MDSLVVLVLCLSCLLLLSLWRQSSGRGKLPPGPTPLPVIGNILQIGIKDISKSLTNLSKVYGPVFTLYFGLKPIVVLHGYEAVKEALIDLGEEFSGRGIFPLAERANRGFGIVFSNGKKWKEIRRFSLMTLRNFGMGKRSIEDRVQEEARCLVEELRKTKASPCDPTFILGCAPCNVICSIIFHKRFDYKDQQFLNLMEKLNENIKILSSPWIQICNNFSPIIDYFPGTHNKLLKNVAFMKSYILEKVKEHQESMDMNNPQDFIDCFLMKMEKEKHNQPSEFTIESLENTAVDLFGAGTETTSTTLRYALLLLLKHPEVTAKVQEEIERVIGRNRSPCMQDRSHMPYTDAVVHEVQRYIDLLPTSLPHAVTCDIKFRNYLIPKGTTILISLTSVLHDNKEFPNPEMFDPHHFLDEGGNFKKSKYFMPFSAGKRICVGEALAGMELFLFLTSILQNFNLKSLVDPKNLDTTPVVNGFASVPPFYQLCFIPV
Method in brief: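 Human CYP2C9 (10nM) with Luciferin-H at 100uM (its KM) in 25mM KPO4; compound preincubated 10 min at 37C, then NADPH regeneration for 60 min at 37C. Luciferin read by luminescence after detection reagent; normalized to 57uM sulphaphenazole as full inhibition.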

[11] = Stat Signaling Pathway (AID 446; active = well fitted curve in either direction with a large enough effect, not every such curve was filed as active;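 also: ME-180 cervical cancer cells given 40 pM IL-6 alongside compound; SIE-controlled beta-lactamase reporter measured as 460/530 nm FRET emission ratio; % is scaled to controls: 0 for no effect and ±100 for the full control effect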); details: ME-180 SIE beta-lactamase reporter, IL-6 stimulated, 5 h; at 7.69 µM (top of the series) unless noted
Method in brief: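 ME-180 cells carrying a SIE-driven beta-lactamase reporter are stimulated with 40 pM IL-6 for 5 h at 37C in the presence of compound. The 460/530 nm FRET substrate ratio is read after 2.5 h at RT. Data are normalised to 300 pM IL-6 and to 125 nM JAK inhibitor controls.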

[12] = target: Cytochrome P450 3A4 (Homo sapiens) (UniProt P08684); experiment: qHTS Assay for Activators of Cytochrome P450 3A4 (AID 885; active = well fitted curve in the direction sought with a large enough effect; an effect the other way counts as inactive or inconclusive; also: nearly all actives have a fitted effect of over 65% in size); details: recombinant CYP3A4, Luciferin-PPXE luminescence, 60 min; series mostly up to 11.4 µM
Method in brief: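 Human CYP3A4 (20 nM) with Luciferin-PPXE at 25 uM (its KM) in 200 mM KPO4; 10 min compound preincubation, then NADPH regeneration and 60 min reaction at RT. Luciferin read by luminescence; normalized to 57 uM ketoconazole full inhibition.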

[13] = NFAT Signaling Pathway (AID 444; active = well fitted curve in either direction with a large enough effect, not every such curve was filed as active;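 also: carbachol stimulus at about its EC50 of 1 µM final; % is scaled to controls: 0 for no effect and ±100 for the full control effect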); details: Jurkat NFAT-bla M1, carbachol, beta-lactamase ratio, 5 h; at 7.69 µM (top of the series) unless noted
Method in brief: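 Jurkat cells with NFAT-driven β-lactamase reporter and co-expressed M1 receptor, stimulated with carbachol (final 1 uM, ~EC50), compound titration, 5 h at 37 °C. CCF4 loaded 1 h at RT; 460/530 nm ratio gave %activity and AC50.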

[14] = Confirmation and Secondary Assay for Modulators of Hemoglobin Beta Chain Splicing at IVS2 654 locus (AID 910; active = well fitted curve in the direction sought with a large enough effect; an effect the other way counts as inactive or inconclusive;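 also: HeLa cells stably carrying EGFP split by mutant beta-globin IVS2-654 intron; % of control where 0% means no effect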); details: HeLa EGFP-654 splicing reporter, GFP fluorescence, 48 h; series mostly up to 38.3 µM
Method in brief: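 HeLa cells stably expressing EGFP interrupted by β-globin IVS2-654 intron, seeded overnight in Opti-MEM/2% FCS, then treated 2 days at 37 °C. Restored splicing read as total peak GFP intensity per well by laser scanning cytometry (488 nm excitation, 500–520 nm emission); 500 nM antisense PNA as control.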

[15] = Confirmation and Secondary Assay for Modulators of Hemoglobin Beta Chain Splicing at IVS2 705 locus (AID 930; active = well fitted curve in the direction sought with a large enough effect; an effect the other way counts as inactive or inconclusive;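 also: HeLa cells stably expressing the EGFP-705 splicing reporter; GFP fluorescence per well restored by corrected splicing of the IVS2-705 intron in EGFP; % of control where 0% means no effect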); details: HeLa EGFP-705 splicing reporter, GFP fluorescence, 48 h; series mostly up to 38.3 µM
Method in brief: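 Per-well GFP, captured at 1 x 8 µm resolution with 488 nm excitation, served as the read-out for HeLa EGFP-705 cells incubated 2 days with test compound versus DMSO.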

**Q.** For `CSc1ncnc2c1ncn2CC(=O)[C@H]1CC[C@H]2[C@H]3CCC4=CC(=O)CC[C@@]4(C)[C@@H]3CC[C@@]12C`, which Potency [1] is on record?
**A.** The Potency was over 11.4 µM.

**Q.** What about the Potency [2] of the same compound?
**A.** Its Potency is 3.98 µM (active).

**Q.** What about the Potency [3] of the same compound?
**A.** The Potency was over 46 µM.

**Q.** And the Potency [4]?
**A.** The Potency was over 9.22 µM.

**Q.** What about the Potency [5] of the same compound?
**A.** Its Potency is “inactive”.

**Q.** And the Potency [6]?
**A.** Its Potency is “inactive”.

**Q.** What about the activity change, negative = inhibition [7] of the same compound?
**A.** The activity change, negative = inhibition was -20.1% [at 11.4 µM].

**Q.** And the Potency [8]?
**A.** The Potency was “inactive”.

**Q.** What about the Potency [9] of the same compound?
**A.** Its Potency is “inactive”.

**Q.** For `O=C1C(Cl)=C(Nc2ccc(S(=O)(=O)Nc3ccccn3)cc2)C(=O)c2ccccc21`, which Potency [1] is on record?
**A.** Its Potency is over 11.4 µM.

**Q.** What about the Potency [2] of the same compound?
**A.** The Potency was 3.16 µM (active).

**Q.** And the Potency [3]?
**A.** The Potency was over 46 µM.

**Q.** And the Potency [4]?
**A.** Its Potency is over 9.22 µM.

**Q.** What about the Potency [5] of the same compound?
**A.** The Potency was “inactive”.

**Q.** What about the Potency [6] of the same compound?
**A.** The Potency was “inactive”.

**Q.** What about the Potency [10] of the same compound?
**A.** Its Potency is 2 µM (active).

**Q.** What about the Potency [8] of the same compound?
**A.** Its Potency is 3.16 µM (active).

**Q.** What about the Potency [9] of the same compound?
**A.** Its Potency is 0.794 µM (active).

**Q.** Which Potency [1] does the source give for `O=C1c2ccccc2-c2cc([N+](=O)[O-])c([N+](=O)[O-])cc21` here?
**A.** Its Potency is over 11.4 µM.

**Q.** And the Potency [2]?
**A.** Its Potency is 0.251 µM (active).

**Q.** And the Potency [3]?
**A.** Its Potency is over 46 µM.

**Q.** What about the Potency [4] of the same compound?
**A.** The Potency was over 9.22 µM.

**Q.** What about the Potency [5] of the same compound?
**A.** Its Potency is “inactive”.

**Q.** And the Potency [6]?
**A.** The Potency was “inactive”.

**Q.** What does the source list for `C[C@H]1CC(C)(C)C[C@@](OCCN2CCCCC2)(c2ccccc2)C1`?
**A.** Potency [1]: > 11.4 µM; Potency [2]: inactive; activity, negative = inhibition [11]: 7.87%; Potency [3]: > 46 µM; Potency [4]: > 9.22 µM; Potency [5]: inactive; Potency [12]: inactive; Potency [8]: 0.631 µM (active)

**Q.** Which results are given for `CN(C)CCCn1c2c3ccccc3ccc2c2oc(=O)c3ccccc3c21`?
**A.** Potency [1]: > 11.4 µM; Potency [2]: 0.316 µM (active); activity change, negative = inhibition [13]: -13.6%; Potency [3]: > 46 µM; Potency [4]: > 9.22 µM; Potency [5]: inactive; Potency [6]: inactive; Potency [8]: 1.26 µM (active)

**Q.** What does the source list for `C[N+](C)([O-])CCC=C1c2ccccc2CCc2ccccc21`?
**A.** Potency [1]: > 11.4 µM; Potency [2]: 0.794 µM (active); activity, negative = inhibition [11]: 10.1%; Potency [3]: > 46 µM; Potency [4]: > 9.22 µM; Potency [5]: inactive; Potency [6]: inactive; Potency [7]: 1.26 µM (active); Potency [12]: inactive; Potency [9]: 0.398 µM (active)

**Q.** For `Cc1cccc(CNc2ncnc3ccc(-c4ccc(C(=O)N(C)C)cc4)cc23)c1`, which Potency [1] is on record?
**A.** The Potency was over 11.4 µM.

**Q.** What about the Potency [2] of the same compound?
**A.** The Potency was 15.8 µM (active).

**Q.** And the activity change, negative = inhibition [13]?
**A.** Its activity change, negative = inhibition is -8.36%.

**Q.** And the Potency [3]?
**A.** Its Potency is over 46 µM.

**Q.** And the Potency [4]?
**A.** The Potency was over 46 µM.

**Q.** What about the Potency [5] of the same compound?
**A.** The Potency was “inactive”.

**Q.** What about the Potency [6] of the same compound?
**A.** The Potency was “inactive”.

**Q.** And the Potency [12]?
**A.** Its Potency is “inactive”.

**Q.** What about the outcome [14] of the same compound?
**A.** The outcome was “inactive”.

**Q.** And the outcome [15]?
**A.** The outcome was “inactive”.

**Q.** With `Cc1ccc(-c2nc(-c3nccc4ccccc34)oc2-c2ccccc2)cc1` as the compound, how does the Potency [1] read?
**A.** The Potency was over 11.4 µM.

**Q.** What about the Potency [2] of the same compound?
**A.** The Potency was 2.51 µM (active).

**Q.** And the activity, negative = inhibition [11]?
**A.** Its activity, negative = inhibition is 24.1%.

**Q.** What about the Potency [3] of the same compound?
**A.** Its Potency is over 46 µM.

**Q.** And the Potency [4]?
**A.** Its Potency is over 9.22 µM.

**Q.** What about the Potency [5] of the same compound?
**A.** Its Potency is “inactive”.

**Q.** What about the Potency [6] of the same compound?
**A.** Its Potency is “inactive”.

**Q.** And the Potency [12]?
**A.** Its Potency is “inactive”.

**Q.** With `Nc1ncnc2c([C@@H]3O[C@@H](CO)[C@H](O)[C@@H]3O)nsc12` as the compound, how does the Potency [1] read?
**A.** Its Potency is over 11.4 µM.

**Q.** And the activity change, negative = inhibition [2]?
**A.** The activity change, negative = inhibition was -16.8% [at 2.29 µM].

**Q.** What about the Potency [3] of the same compound?
**A.** The Potency was over 46 µM.

**Q.** What about the Potency [4] of the same compound?
**A.** Its Potency is over 9.22 µM.

**Q.** And the Potency [5]?
**A.** The Potency was “inactive”.

**Q.** And the Potency [6]?
**A.** The Potency was “inactive”.
